The source of these data is PubChem BioAssay AID602281 (The Scripps Research Institute Molecular Screening Center, 2012).

Screen size: about 360,000 compounds; about 2,900 (0.81%) were called active. The sample holds actives, similar compounds and a random draw of the others, so the mix is not that of the screen.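 Rule for the calls: active = inhibition above the mean inhibition across every tested compound plus 3 SD (cut at about 22% in these data); inactive = the rest.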

For this assay, the target named is Perilipin-5 (Homo sapiens) + 1-acylglycerol-3-phosphate O-acyltransferase ABHD5 (Homo sapiens) (UniProt Q00G26+Q8WTS1). The experiment in a line: blockers of ABHD5 binding to perilipin-5 – cell lysate, split luciferase complementation, luminescence, primary screen (AID 602281).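 Note: 0% = DMSO only wells and the 100% control is not disclosed.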 Conditions: Split G. princeps luciferase complementation, 4 h, at 4 µM, hits give high values.
Sequence of Perilipin-5 (Homo sapiens) + 1-acylglycerol-3-phosphate O-acyltransferase ABHD5 (Homo sapiens) (Q00G26 whole entry, looked up): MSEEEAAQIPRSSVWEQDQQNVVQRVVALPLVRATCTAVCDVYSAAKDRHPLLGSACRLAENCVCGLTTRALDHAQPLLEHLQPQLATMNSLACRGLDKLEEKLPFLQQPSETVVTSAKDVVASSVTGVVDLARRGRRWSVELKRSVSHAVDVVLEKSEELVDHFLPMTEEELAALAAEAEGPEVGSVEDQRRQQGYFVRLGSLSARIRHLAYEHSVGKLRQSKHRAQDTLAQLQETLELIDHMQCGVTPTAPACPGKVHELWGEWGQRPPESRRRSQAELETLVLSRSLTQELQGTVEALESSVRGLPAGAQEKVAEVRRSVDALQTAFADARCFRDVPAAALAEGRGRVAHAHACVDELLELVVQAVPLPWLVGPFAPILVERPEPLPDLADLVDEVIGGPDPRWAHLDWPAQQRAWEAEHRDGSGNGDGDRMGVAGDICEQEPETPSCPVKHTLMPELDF
Sequence of Perilipin-5 (Homo sapiens) + 1-acylglycerol-3-phosphate O-acyltransferase ABHD5 (Homo sapiens) (Q8WTS1 whole entry, looked up): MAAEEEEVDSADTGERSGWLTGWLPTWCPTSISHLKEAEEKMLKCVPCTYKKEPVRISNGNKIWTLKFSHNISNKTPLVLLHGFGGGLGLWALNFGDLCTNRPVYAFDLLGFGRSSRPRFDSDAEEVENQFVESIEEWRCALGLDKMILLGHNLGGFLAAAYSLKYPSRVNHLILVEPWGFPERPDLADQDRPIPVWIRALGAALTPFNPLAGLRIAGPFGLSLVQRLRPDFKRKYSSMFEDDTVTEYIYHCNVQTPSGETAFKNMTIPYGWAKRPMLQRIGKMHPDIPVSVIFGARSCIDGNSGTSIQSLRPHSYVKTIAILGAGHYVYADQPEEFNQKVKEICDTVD
With `CCc1ccc(N(CC(=O)NCc2cccnc2)S(=O)(=O)c2ccccc2)cc1`, the inhibition (in general, the relative decrease from the control value, in per cent) is 8.86% (inactive).
For the compound `COc1cc(SC)ccc1C(=O)Nc1nc(C)cs1`, the inhibition is -0.45% (inactive).
Turning to `CC(C(=O)c1ccc(-c2ccccc2)cc1)[n+]1cccc(Br)c1` (configuration not stated), the inhibition is 0.81% (inactive).
On to `CCS(=O)(=O)Nc1ccc(C2=NN(S(=O)(=O)c3ccc(F)cc3)C(c3ccco3)C2)cc1` (configuration not stated), for which the inhibition is 29.4% (active).
As to `CN(CC1CCCN(CCc2cccc(C(F)(F)F)c2)C1)C(=O)c1ccc2nc[nH]c2c1` (configuration not stated), the inhibition is -0.06% (inactive).
Take `O=C1Cc2cc(S(=O)(=O)Nc3cccc(F)c3)ccc2N1`: the inhibition was -4.67% (inactive).
With `O=C(Nc1nc(-c2ccco2)c(-c2ccco2)s1)c1ccco1`, the inhibition was 25.3% (active).
For the compound `CC1=CC(C)(C)Nc2ccc(OC(=O)C(Cc3ccccc3)N3C(=O)C4CCCCC4C3=O)cc21` (configuration not stated), the inhibition was 47% (active).
On to `CCOC(=O)c1cccc(NC(=O)CCc2nnc3ccc(N4CCOCC4)nn23)c1`, for which the inhibition was -2.37% (inactive).
On to `O=C(NCc1ccccn1)c1c(O)c2c([nH]c1=O)CCCC2`, for which the inhibition is 3.03% (inactive).
For the compound `COc1ccc(C(=O)c2c3ccc([N+](=O)[O-])cc3[n+]([O-])n2CCCN)cc1`, the inhibition is -9.06% (inactive).
`COc1ccccc1CN(C)c1nnnn1-c1ccccc1`: the inhibition was -3.16% (inactive).
On to `C=CCNCCCCOc1ccccc1`, for which the inhibition was -2.87% (inactive).
With `CSc1nnc(NC(=O)c2nc(S(=O)(=O)Cc3ccc(C)cc3)ncc2Cl)s1`, the inhibition was 32.5% (active).
In the case of `CCCCN(CCCC)CCNC(=O)CN1C(=O)COc2ccc(S(=O)(=O)N3CCOCC3)cc21`, the inhibition was -1.64% (inactive).
On to `Cc1[nH]c2ccccc2c1C(=O)C(C)Sc1nnc(C2CC2)o1` (configuration not stated), for which the inhibition is -5.93% (inactive).
For the compound `O=C(O)c1cnn2c(C(F)(F)F)cc(-c3ccccc3)nc12`, the inhibition was 6.31% (inactive).
With `CCN(CC)c1ccc(NC(=O)c2ccc(Cl)nc2)cc1`, the inhibition is -1.77% (inactive).
In the case of `O=S(=O)(NCc1cccnc1)c1ccc(Cl)nc1`, the inhibition was 5.93% (inactive).
The figure for `CCC(C)NC(=O)C1CCC(=O)N1Cc1ccc(C)cc1` (configuration not stated) is 2% (inactive); for `COc1ccc(NC(=O)CN(C)C(=O)/C=C/c2cn(Cc3ccccc3)nc2-c2cccnc2)cc1` it is 0.58% (inactive).
Regarding `O=C(NC1CCCCCCC1)c1cccs1`, the inhibition is -5.96% (inactive).
`OCCCC1CCCCN1Cc1nc(Cc2ccccc2Cl)no1` (configuration not stated): the inhibition was 0.62% (inactive).
In the case of `Cc1cccc(C)c1NC(=O)CN1C(=O)C(C)Oc2ccccc21` (configuration not stated), the inhibition is -5.51% (inactive).
On to `Cc1ccc(CSCCNC(=O)CN(c2ccc(F)cc2)S(C)(=O)=O)cc1`, for which the inhibition was -1.09% (inactive).
Regarding `Cc1ccc(NC(=O)c2ccc(Cl)nc2)cc1S(=O)(=O)N1CCOCC1`, the inhibition is -3.8% (inactive).
`OCc1ccc(-c2ccccc2)c(-c2ccccc2)c1`: the inhibition is -5.6% (inactive).
`CCN(CC)CCNS(=O)(=O)c1ccc(/C=C/C(=O)O)cc1`: the inhibition is 4.35% (inactive).
As for `O=C(Cn1nnc(N2CCCCC2)n1)c1ccc(Cl)c(Cl)c1`, the inhibition was -2.6% (inactive).
Turning to `CN(C)CCCN(C(=O)c1ccc(S(=O)(=O)N2CCCCCC2)cc1)c1nc2ccc(Br)cc2s1`, the inhibition is 22.3% (active).
The figure for `COc1cc(/C=C(\C#N)C(=O)Nc2ccc3ccccc3c2)c([N+](=O)[O-])cc1OC` is -3.38% (inactive); for `O=C(c1ccc(Cl)c(S(=O)(=O)N2CCCCCC2)c1)N1CCN(c2ccc(O)cc2)CC1` it is 1.37% (inactive).
With `CCc1ccc(OC2(C)CCN(CCOc3ccc(C)cc3)C2)cc1` (configuration not stated), the inhibition was -1.92% (inactive).
As to `N#Cc1ccc(C(C(=O)NCc2ccccc2)n2c(=O)c(-c3ccco3)nc3ccccc32)cc1` (configuration not stated), the inhibition was 76.5% (active).
`O=C(COC(=O)c1cnccn1)Nc1cccc2ccccc12`: the inhibition was -5.15% (inactive).
Consider `O=[N+]([O-])/C=C/c1ccc2c(ccn2Cc2ccccc2)c1`, for which the inhibition was 92% (active).
The figure for `CC(C)c1ccc2oc(=O)cc(CN3CCN(Cc4ccccc4)CC3)c2c1` is -1.39% (inactive); for `O=C(CNc1ccc(F)cc1F)NC(=O)NCc1ccco1` it is -0.2% (inactive).
As for `Clc1cccc(Cc2c(-c3cccc(Cl)c3)nc3ccc(Cl)cn23)c1`, the inhibition was -8.19% (inactive).
Take `O=C(NCc1cccc(Cl)c1)C1=CC=CN2CCS(=O)(=O)N=C12`: the inhibition is -4.23% (inactive).
The figure for `C=CCNC(=S)/N=c1/ccccn1Cc1ccccc1` is -6.7% (inactive); for `Cc1ccc(NC(=O)CCC(=O)c2ccc(Br)cc2)cc1` it is 4.03% (inactive).
For the compound `COc1ccc(/C(O)=C2/C(=O)C(=O)N(CCCN(C)C)C2c2ccccc2)cc1OC` (configuration not stated), the inhibition was -4.94% (inactive).
Consider `COc1cc(/C=C/CO)cc(OC)c1O[C@@H]1O[C@H](CO)[C@@H](O)[C@H](O)[C@H]1O`, for which the inhibition is -1.15% (inactive).
The figure for `Cc1c(CN2CCC(CO)(CCOc3ccccc3)CC2)[nH]c2ccc(Cl)cc12` is 22.5% (active).
For the compound `COC(=O)Cc1ccc(OC(=O)C2CCN(S(=O)(=O)c3ccc(OC)c(OC)c3)CC2)cc1`, the inhibition was 4.12% (inactive).
Regarding `CC1Cc2ccccc2N1CC(=O)Nc1ccc(S(N)(=O)=O)cc1` (configuration not stated), the inhibition was 26.1% (active).
On to `FC(F)(F)c1cc(-c2ccco2)nc(NCc2ccc(Cl)cc2)n1`, for which the inhibition was -5.83% (inactive).
As to `COc1cc(C(O)c2nc(-c3cccc(C(=O)O)c3)cs2)ccc1F` (configuration not stated), the inhibition is 7.06% (inactive).
Regarding `COCCN(Cc1ccccc1)C(=O)Cc1ccc(S(=O)(=O)N2CCOCC2)s1`, the inhibition was -7.33% (inactive).
The figure for `O=C(/C=C/c1ccc(OCc2c(F)cccc2Cl)cc1)N1CCOCC1` is -6.95% (inactive).
The figure for `CCC(C(=O)OCCN(CC)CC)c1ccccc1` (configuration not stated) is 49.6% (active); for `CCN1C(=O)/C(=C2\SC(N3CCCCC3)=NC2=O)c2ccccc21` it is -2.55% (inactive); for `COc1ccc(C(=O)C2CCCN(C(=O)c3cc4nc(C)cc(C)n4n3)C2)cc1F` (configuration not stated) it is 0.49% (inactive).
Consider `CCN1/C(=C\c2ccc3ccccc3[n+]2CC)Sc2cc(C)ccc21`, for which the inhibition was 28.2% (active).
The figure for `OC1CSc2nc3ccccc3n2C1` (configuration not stated) is 1.22% (inactive).
As for `COCCNc1nnc(SCC(=O)NNC(=O)c2ccco2)s1`, the inhibition was 0.13% (inactive).
